TDP-43 yeast inh: TDP-43 toxicity inhibition in yeast; 410,000 compounds, 1.8% hits; AID 652104; TDP-43 expressing yeast growth rescue, BacTiter-Glo, 24 h; Potency, µM (titrated, usually from 46.1 µM), inactives show top-dose growth rescue (activation), hits mostly activators; also: % of control where 0% means no effect; nearly all actives have a fitted effect of over 50% in size
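Yeast expressing TDP-43 (pregrown in raffinose, seeded at OD600=0.02 in galactose medium) exposed to compounds 24 hr at 30 deg C. Growth read by BacTiter-Glo luminescence; rescue of toxicity appears as increased signal.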
Mito fusion act: inhibitors of mitochondrial division or activators of mitochondrial fusion | Potency, µM (series often up to 46.1 µM), inactives show at the top dose growth rescue (activation), hits mostly activators | S. cerevisiae fusion-defective mutant growth rescue, CellTiterGlo 48 h | 320,000 compounds, 0.23% hits | AID 485298; also: % of control where 0% means no effect; nearly all actives have a fitted effect of over 45% in size
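Read-out: ATP-based luminescence (CellTiterGlo, 10 min ambient) reporting growth of fusion-defective ts yeast after 48 hours at 37C on glycerol/ethanol YPEG medium in the presence of compound.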
aSyn rescue: rescues yeast growth from alpha-synuclein toxicity; Yeast expressing alpha-synuclein, growth rescue, BacTiter-Glo, 24 h; Potency, µM (titrated, usually from 46.1 µM), for inactives: top-dose growth rescue (activation), usual class: activators; 370,000 compounds, 0.14% hits; AID 652106; also: % of control where 0% means no effect; nearly all actives have a fitted effect of over 65% in size
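Screening used galactose-induced yeast with toxic alpha-synuclein levels, exposed to compound for 24 hr at 30 deg C. Cell growth, read with BacTiter-Glo luminescence, gave the measured signal.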
FUS suppressor: FUS proteinopathy suppression in yeast. S. cerevisiae FUS-expressing, growth rescue, OD600, 24 h. Potency, µM (series often up to 76.6 µM), hits mostly activators. 390,000 compounds, 0.24% hits. AID 1347120;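 also: plate controls were DMSO vehicle for no effect and reference control for full effect; nearly all actives have a fitted effect of over 55% in size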
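Read-out: OD at 600 nm after 24hr at 30C, reporting rescue of FUS-induced yeast toxicity. Cells at OD 0.005 in galactose (2%) minimal medium; compounds tested in a dilution series; CP55940 titration from 92uM final as control.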
Abeta rescue: A-beta toxicity reversal in yeast | yeast expressing A-beta42, growth rescue, OD600, 48 h; response scale: 0% DMSO, 100% iron-clioquinol control | Potency, µM (series often up to 46.1 µM), hits mostly activators | 410,000 compounds, 0.063% hits | AID 1347071; also: nearly all actives have a fitted effect of over 55% in size
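Growth rescue measured by 600 nm absorbance after 48 h yeast culture at 30 C with compound. Values normalized between DMSO and an equimolar ferric chloride plus clioquinol control.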
* = called active by the depositor; i = inactive; ? = inconclusive; . = no result shown. The list is not random: actives were taken first. Their share in the collection is about 2.2%. Calls follow the shape of the dose curve; as a rule, active = well fitted curve in the direction sought with a large enough effect; inconclusive = small, poorly fitted or top-dose-only effect, or another doubt; inactive = no such curve, though single readings can be large; an effect the other way counts as inactive or inconclusive. Potency is read from the fitted curve at half-maximal effect.

SMILES	TDP-43 yeast inh	Mito fusion act	aSyn rescue	FUS suppressor	Abeta rescue
Cc1ccccc1C(=O)NNC(=S)NC(=O)c1cccs1	?	-15%	3.5µM*	i	i
Cc1ccc(S(=O)(=O)N2CCSC2)cc1C	-11%	0%	1%	0.89µM*	i
COc1ccc(N2CCN(C(=O)c3nc(SC)ncc3Cl)CC2)cc1	20µM*	.	.	i	i
O=[N+]([O-])c1ccc(CNc2ccc(F)cc2)s1	13µM*	0%	3%	i	?
CC1(C)CC(N2CCN(CCO)CC2)=CC(=S)N1	?	1%	18µM*	i	i
COc1ccccc1CN1CC(C(=O)NCCCc2ccc(F)cc2)CCC1=O (configuration not stated)	-4%	29%	-2%	16µM*	i
COc1ccc(S(=O)(=O)Oc2ccc3cccc(N)c3c2)cc1	16µM*	.	?	i	?
Cc1cccc(-c2cc(N)n(-c3ccccc3)n2)c1	-25%	4%	-4%	i	i
CCN(CC)CCN(C)C(=O)c1[nH]c(C(F)(F)F)nc1-c1ccccc1	9%	.	-2%	i	i
CCCCn1c(N)c(N(CCOC)C(=O)c2cc(Cl)nc3ccccc23)c(=O)[nH]c1=O	3%	-7%	1%	i	i
COc1ccc(S(=O)(=O)N2CCOC2CNC(=O)C(=O)NCc2ccc3c(c2)OCO3)cc1C (configuration not stated)	13%	.	2%	i	i
OC(c1cccc(Cl)c1)c1nc(/C=C/c2ccccc2)cs1 (configuration not stated)	8.9µM*	.	-14%	i	i
O=C1CSC(c2ccccc2F)N1c1cc(Cl)ccc1O (configuration not stated)	20%	2%	15%	i	i
Cc1cccc(C)c1NC(=O)c1csc([C@H]2C[C@H](O)[C@@H](CO)O2)n1	0%	.	0%	i	i
COc1ccccc1CNS(=O)(=O)c1ccc(Br)s1	13µM*	-1%	10%	i	i
O=C1Nc2ccc(Br)cc2/C1=C/C1CC=CCC1 (configuration not stated)	20µM*	5%	-77%	i	i
COc1ccc(CN(Cc2ccccc2)C(=O)c2ccno2)cc1COc1ccc(NC(C)=O)cc1	.	.	0%	.	.
Cc1cc(C)cc(NS(=O)(=O)c2cnc(Cl)c(Cl)c2)c1	35µM*	25%	15%	i	i
CCn1c(CN2CCOCC2)nc2cc(NC(=O)c3cccc([N+](=O)[O-])c3)ccc21	11%	.	.	i	i
Cc1ccccc1CS(=O)(=O)c1ncc(Cl)c(C(=O)Nc2nnc(C(C)C)s2)n1	11µM*	.	.	i	i
O=C(Cn1c(-c2cccs2)cc2cc(Cl)ccc21)N1CCN(c2ccccc2F)CC1	11%	.	.	i	i
Cc1cccc(C(=O)N2CCc3cc(CNC(=O)COc4ccc(Cl)cc4)ccc32)c1	11%	.	.	i	i
CC1(C(=O)Nc2cccc(OC(F)(F)F)c2)Cc2c(-c3ccc4c(c3)OCO4)ccnc2O1 (configuration not stated)	0%	.	3.5µM*	i	i
COc1ccc(F)cc1S(=O)(=O)NCCc1csc(-c2ccc(Cl)cc2)n1	?	.	.	?	i
O=C1CSC2(C(=O)N(Cc3ccccc3F)c3ccccc32)N1c1cccc(C(F)(F)F)c1 (configuration not stated)	0%	.	0%	i	i
O=C1NC[C@@H](CCCCN2CCN(CCc3ccccc3)C(=O)C2=O)N(Cc2ccccc2)C1=O	12%	.	2%	i	i
Clc1ccccc1CSc1nncn1NC/C=C/c1ccccc1	0%	22µM*	23%	.	i
CCCNC(=O)NC(=O)CSc1cccc(C(F)(F)F)c1	18µM*	-23%	4%	i	i
CCN(CC)c1ccc(/C=C(/C#N)c2nc3ccc(C)cc3[nH]2)c(OC(C)C)c1	?	0%	-35%	8.9µM*	i

Assay outcomes as filed in PubChem.
